The panel holds about 79,000 compounds, 15% with a hit somewhere; the sample as a whole holds those more often. Activity calls are given as the source filed them. Rule as the data show it: active = growth inhibition above about 70%; inactive = the rest.
Test: NCI Yeast Anticancer Drug Screen. Data for the mec2-1 strain (AID 157)
Conditions: S. cerevisiae mec2-1 strain, active compounds read high
Experimental: Growth inhibition of yeast strains with defined genetic alterations is measured as a screen for potential anti-cancer activity. Selected strains with alterations in DNA damage repair or cell cycle control were exposed to compounds and growth inhibition was measured relative to vehicle treated controls. The strain used in this assay is mec2-1

[1] = at 5.0 µM (retest, dose inferred, filed as 0.5)
[2] = at 50.0 µM (retest, dose inferred, filed as 5.0)

Measured: growth inhibition

O=[N+]([O-])C(=C(Sc1ccccc1)Sc1ccccc1)C(Cl)=C(Cl)Cl
inactive: at 1.2 µM 12% | at 3.7 µM 26% | [1] 22% | at 11.0 µM 37% | at 33.0 µM 46% | [2] 26% | at 50.0 µM 46.5% | at 100.0 µM 46%

CCN(CC)CCNc1ccc([N+](=O)[O-])c2nc3ccc(OC)cc3c(N)c12
inactive: at 1.2 µM -24% | at 3.7 µM -19% | [1] -5% | at 11.0 µM -8% | at 33.0 µM 5% | [2] 21% | at 50.0 µM -26.1% | at 100.0 µM 42%

Cc1cc(N=Nc2ccc(S(=O)(=O)[O-])cc2)cc(C(=O)[O-])c1[O-].NC1CCCCC1N.[Na+].[Pt+4]
active: at 3.7 µM 77% | at 11.0 µM 99% | at 33.0 µM 99% | [2] 99% | at 50.0 µM 91.2% | at 100.0 µM 98%
inactive: at 1.2 µM 9% | [1] 32%

CC(C)/C(Cl)=N\OC(=O)Nc1ccccc1F
active: [2] 86% | at 50.0 µM 76%
inactive: at 1.2 µM 11% | at 3.7 µM 17% | [1] -1% | at 11.0 µM 23% | at 33.0 µM 31% | at 100.0 µM 31%

Cc1ccc(S(=O)(=O)Oc2cc(Cl)c(Cl)cc2Cl)cc1
inactive: at 1.2 µM -1% | at 3.7 µM -1% | [1] -29% | at 11.0 µM -5% | at 33.0 µM -9% | [2] -17% | at 50.0 µM -21.8% | at 100.0 µM -6%
